Laboratory results as given in the supplement of paper PMC10849652.
Of roughly 8,800 targets only a part is listed; those with a hit were picked by preference. About 0.5% of all pairs of compound and target were hits.

Experiments:
Test in all cases: log2 fold change, soluble protein after heating vs DMSO (PISA); higher = thermal stabilisation; K562 lysate, 10 uM; active = over 0.2 and 3.5 SD of the protein, either way, in both replicates (recomputed)
[1] = compound: C1=CC=C(C=C1)[C@H](COC2=CC3=C(C=C2)NC(=O)N3)NC(=O)C4=CC=CN(C4=O)CC5=CC(=C(C=C5)F)F
Summary of the method: (§1)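 Pellets of K562 cells were dounce-homogenised in PBS pH 7.4 with 1 mM MgCl2, and the crude extract was held at 1 mg/mL protein for a 30 min treatment with 10 μM compound. Aliquots were heated for 3 min over 48°C-58°C and pooled before NP-40 was added to 0.5% at 4°C. The supernatant from 21,000xg for 90 min was quantified by TMTpro 16plex LC-MS/MS with channel sums equalised. Values are reported from duplicates as log-two fold change in thermal stability relative to solvent controls.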

[2] = compound: CC1=C(SC2=C1C(=N[C@H](C3=NN=C(N32)C)CC(=O)N)C4=CC=C(C=C4)Cl)C
Summary of the method: as §1

[3] = compound: CC1=C2C(=CC=C1)N=C(N(C2=O)C3=CC=CC=C3C)CN4C=NC5=C(N=CN=C54)N
Summary of the method: as §1

[4] = compound: Cc1sc2c(c1C)C(c1ccc(Cl)cc1)=N[C@@H](CC(=O)OC(C)(C)C)c1nnc(C)n1-2
Summary of the method: as §1

[5] = compound: c1ccc([C@@H]2C[C@H]2NC2CCNCC2)cc1
Summary of the method: as §1

Measured: log2 fold change

STK24 (UniProt B4DR80)
inactive: [1] -0.025 | [2] 0.003 | [3] -0.041 | [4] -0.019 | [5] -0.055

SMC3 (UniProt Q9UQE7)
Sequence of UniProt Q9UQE7 (Q9UQE7 whole entry, looked up): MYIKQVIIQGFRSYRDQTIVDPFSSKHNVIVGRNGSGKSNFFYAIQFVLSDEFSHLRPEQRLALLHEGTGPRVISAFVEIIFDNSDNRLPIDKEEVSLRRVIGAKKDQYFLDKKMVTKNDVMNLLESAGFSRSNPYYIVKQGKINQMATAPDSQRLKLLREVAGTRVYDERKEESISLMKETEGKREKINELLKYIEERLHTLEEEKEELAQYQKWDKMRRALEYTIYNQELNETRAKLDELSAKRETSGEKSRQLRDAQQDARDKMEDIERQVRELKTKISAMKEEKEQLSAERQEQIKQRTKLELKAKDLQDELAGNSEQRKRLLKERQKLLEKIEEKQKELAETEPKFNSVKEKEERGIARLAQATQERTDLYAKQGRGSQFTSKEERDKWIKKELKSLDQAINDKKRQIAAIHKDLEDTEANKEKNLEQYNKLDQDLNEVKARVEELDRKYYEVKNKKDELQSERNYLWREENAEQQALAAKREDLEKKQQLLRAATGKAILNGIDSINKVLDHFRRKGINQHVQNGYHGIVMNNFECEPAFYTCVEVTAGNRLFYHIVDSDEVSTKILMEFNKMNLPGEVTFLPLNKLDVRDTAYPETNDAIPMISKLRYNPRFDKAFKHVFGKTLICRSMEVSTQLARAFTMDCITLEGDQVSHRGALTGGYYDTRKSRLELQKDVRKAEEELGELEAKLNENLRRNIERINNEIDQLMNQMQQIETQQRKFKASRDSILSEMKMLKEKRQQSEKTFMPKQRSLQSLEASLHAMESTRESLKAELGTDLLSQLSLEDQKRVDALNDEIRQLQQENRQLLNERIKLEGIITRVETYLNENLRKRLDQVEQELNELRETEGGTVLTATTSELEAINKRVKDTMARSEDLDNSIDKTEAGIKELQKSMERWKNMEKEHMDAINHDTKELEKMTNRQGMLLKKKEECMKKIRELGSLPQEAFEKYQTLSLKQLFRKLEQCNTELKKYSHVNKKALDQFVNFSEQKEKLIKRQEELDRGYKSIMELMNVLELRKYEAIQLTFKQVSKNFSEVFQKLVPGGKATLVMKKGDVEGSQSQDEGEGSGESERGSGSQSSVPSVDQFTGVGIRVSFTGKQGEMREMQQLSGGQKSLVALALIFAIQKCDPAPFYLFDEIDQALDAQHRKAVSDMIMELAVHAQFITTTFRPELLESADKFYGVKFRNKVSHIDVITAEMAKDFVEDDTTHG
inactive: [1] -0.002 | [2] 0.011 | [3] -0.011 | [4] 0.037 | [5] 0.022

SH3BP5L (UniProt Q7L8J4)
Sequence of UniProt Q7L8J4 (Q7L8J4 whole entry, looked up): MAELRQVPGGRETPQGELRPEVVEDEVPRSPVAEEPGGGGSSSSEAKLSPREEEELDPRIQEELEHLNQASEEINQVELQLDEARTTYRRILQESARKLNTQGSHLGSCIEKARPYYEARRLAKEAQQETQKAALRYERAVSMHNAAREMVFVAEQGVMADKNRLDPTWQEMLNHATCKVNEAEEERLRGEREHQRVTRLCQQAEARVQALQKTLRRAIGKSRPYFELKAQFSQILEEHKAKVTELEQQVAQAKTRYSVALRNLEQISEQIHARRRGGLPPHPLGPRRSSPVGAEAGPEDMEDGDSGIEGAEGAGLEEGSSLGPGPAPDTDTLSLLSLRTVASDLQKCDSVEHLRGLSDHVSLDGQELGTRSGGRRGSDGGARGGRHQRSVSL
inactive: [1] 0.015 | [2] 0.015 | [3] 0.047 | [4] 0.01 | [5] -0.024

SHCBP1 (UniProt Q8NEM2)
Sequence of UniProt Q8NEM2 (Q8NEM2 whole entry, looked up): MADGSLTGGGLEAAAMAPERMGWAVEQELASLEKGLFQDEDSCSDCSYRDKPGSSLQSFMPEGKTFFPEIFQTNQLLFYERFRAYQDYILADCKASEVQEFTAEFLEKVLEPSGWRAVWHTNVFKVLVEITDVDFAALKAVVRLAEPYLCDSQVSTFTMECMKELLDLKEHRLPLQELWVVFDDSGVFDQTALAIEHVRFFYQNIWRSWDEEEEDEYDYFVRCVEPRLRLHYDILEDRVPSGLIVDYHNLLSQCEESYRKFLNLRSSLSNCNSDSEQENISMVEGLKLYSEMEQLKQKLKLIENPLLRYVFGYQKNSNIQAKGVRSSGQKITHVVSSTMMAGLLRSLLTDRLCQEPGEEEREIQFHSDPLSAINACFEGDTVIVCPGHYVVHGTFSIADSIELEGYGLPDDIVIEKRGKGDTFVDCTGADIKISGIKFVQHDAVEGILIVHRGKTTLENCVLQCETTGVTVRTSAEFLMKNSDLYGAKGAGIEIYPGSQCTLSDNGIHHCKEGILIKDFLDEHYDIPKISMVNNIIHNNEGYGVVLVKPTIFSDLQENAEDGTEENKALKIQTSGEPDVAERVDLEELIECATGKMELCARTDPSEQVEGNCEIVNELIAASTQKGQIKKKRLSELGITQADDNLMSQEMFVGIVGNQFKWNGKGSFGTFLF
inactive: [1] 0.056 | [2] 0.012 | [3] -0.032 | [4] -0.022 | [5] -0.039

SMG5 (UniProt Q9UPR3)
Sequence of UniProt Q9UPR3 (Q9UPR3 whole entry, looked up): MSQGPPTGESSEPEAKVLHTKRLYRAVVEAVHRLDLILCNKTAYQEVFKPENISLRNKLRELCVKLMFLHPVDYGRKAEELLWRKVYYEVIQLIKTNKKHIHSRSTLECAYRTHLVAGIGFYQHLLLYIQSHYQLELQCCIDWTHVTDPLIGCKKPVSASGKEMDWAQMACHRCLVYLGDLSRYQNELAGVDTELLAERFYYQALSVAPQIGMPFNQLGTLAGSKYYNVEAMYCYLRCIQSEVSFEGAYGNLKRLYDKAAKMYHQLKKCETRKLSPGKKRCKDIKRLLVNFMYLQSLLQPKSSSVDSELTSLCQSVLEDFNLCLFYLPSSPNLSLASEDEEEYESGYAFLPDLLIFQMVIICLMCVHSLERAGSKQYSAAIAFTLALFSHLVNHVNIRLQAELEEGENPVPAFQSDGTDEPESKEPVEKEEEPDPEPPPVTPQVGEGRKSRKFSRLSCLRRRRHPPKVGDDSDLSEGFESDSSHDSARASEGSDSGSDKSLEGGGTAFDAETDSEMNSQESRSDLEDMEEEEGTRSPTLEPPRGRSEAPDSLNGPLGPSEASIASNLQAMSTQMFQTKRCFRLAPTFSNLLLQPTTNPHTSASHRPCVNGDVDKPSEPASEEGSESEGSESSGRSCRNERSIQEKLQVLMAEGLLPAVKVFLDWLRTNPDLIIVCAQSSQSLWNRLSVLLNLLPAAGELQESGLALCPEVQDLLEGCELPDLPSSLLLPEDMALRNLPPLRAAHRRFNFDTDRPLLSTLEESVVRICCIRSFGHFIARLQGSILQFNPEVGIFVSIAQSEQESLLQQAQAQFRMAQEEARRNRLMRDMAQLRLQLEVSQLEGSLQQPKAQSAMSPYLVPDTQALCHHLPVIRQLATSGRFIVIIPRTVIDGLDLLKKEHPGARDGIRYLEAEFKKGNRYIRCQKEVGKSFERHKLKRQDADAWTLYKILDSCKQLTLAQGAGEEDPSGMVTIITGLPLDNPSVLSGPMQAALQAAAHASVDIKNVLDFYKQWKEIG
inactive: [1] -0.078 | [2] 0.041 | [3] 0.026 | [4] -0.047 | [5] -0.024

SNRPD3 (UniProt P62318)
Sequence of UniProt P62318 (P62318 whole entry, looked up): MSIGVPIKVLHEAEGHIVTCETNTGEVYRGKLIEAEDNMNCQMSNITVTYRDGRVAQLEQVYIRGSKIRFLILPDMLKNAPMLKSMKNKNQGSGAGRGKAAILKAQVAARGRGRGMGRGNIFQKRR
inactive: [1] -0.02 | [2] -0.011 | [3] 0.022 | [4] -0.027 | [5] -0.118

SLC30A9 (UniProt Q6PML9)
Sequence of UniProt Q6PML9 (Q6PML9 whole entry, looked up): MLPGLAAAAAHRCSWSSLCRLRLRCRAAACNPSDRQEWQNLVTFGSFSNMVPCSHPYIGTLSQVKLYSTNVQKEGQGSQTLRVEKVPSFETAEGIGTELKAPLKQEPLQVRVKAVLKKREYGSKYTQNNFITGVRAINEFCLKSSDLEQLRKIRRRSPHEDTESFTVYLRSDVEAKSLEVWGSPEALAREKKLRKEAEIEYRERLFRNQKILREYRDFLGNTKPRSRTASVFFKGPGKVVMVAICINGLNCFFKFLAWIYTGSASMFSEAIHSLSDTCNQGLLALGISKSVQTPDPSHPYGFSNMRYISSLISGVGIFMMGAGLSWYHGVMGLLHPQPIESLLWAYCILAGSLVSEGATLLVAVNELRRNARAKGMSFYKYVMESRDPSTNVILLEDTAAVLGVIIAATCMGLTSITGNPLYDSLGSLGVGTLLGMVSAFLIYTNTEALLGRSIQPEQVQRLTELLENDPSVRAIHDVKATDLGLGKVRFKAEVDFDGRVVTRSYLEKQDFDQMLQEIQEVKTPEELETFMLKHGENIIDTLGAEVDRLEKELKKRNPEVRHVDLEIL
inactive: [1] -0.013 | [2] -0.045 | [3] 0.003 | [4] -0.013 | [5] -0.105

SMARCAD1 isoform 2 (UniProt Q9H4L7)
Sequence of UniProt Q9H4L7 (Q9H4L7 whole entry, looked up): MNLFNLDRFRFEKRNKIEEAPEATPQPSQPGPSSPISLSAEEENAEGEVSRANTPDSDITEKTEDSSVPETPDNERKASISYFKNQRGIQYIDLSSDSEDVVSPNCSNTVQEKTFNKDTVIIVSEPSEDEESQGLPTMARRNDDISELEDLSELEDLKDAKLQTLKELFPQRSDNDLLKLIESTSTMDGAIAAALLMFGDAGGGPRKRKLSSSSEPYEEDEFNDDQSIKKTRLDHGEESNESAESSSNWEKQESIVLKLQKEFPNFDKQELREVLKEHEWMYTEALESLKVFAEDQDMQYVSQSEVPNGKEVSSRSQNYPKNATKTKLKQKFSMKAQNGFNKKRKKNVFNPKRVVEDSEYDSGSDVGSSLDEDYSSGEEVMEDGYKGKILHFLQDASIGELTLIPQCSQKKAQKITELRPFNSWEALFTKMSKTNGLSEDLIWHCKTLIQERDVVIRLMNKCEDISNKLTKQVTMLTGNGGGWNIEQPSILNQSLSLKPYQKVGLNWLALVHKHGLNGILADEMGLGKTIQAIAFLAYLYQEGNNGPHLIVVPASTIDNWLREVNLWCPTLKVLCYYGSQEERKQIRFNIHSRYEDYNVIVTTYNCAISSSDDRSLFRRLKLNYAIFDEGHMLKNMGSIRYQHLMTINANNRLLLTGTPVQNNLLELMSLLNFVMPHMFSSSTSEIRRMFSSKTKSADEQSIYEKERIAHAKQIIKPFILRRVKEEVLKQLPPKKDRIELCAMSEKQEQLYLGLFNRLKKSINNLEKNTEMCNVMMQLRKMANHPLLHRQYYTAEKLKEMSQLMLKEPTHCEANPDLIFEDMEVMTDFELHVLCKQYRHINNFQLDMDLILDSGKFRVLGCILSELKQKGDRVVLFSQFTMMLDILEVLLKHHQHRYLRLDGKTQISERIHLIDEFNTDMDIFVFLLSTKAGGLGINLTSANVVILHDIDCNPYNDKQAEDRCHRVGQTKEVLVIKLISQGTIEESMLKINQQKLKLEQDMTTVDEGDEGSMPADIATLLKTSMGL
inactive: [1] -0.006 | [2] -0.036 | [3] 0.014 | [4] 0.014 | [5] 0.035

SOX5 (UniProt P35711)
inactive: [1] -0.092 | [2] -0.052 | [3] 0.076 | [4] -0.005 | [5] 0
